Reference: PubChem BioAssay AID1259325 (C. David Weaver Laboratory, Vanderbilt University, 2017)
The campaign covered roughly 63,000 compounds. About 30 (0.05%) were called active. The rule behind the calls is not given here. A selection follows.

What follows are compounds tested against G protein-activated inward rectifier potassium channel 2 (Homo sapiens) (UniProt P48051) (assay: activators of human GIRK2 potassium channels (AID 1259325)). Details: HEK293-GIRK2 thallium flux, Thallos fluorescence, MPD.
Sequence of G protein-activated inward rectifier potassium channel 2 (Homo sapiens) (P48051 whole entry, looked up): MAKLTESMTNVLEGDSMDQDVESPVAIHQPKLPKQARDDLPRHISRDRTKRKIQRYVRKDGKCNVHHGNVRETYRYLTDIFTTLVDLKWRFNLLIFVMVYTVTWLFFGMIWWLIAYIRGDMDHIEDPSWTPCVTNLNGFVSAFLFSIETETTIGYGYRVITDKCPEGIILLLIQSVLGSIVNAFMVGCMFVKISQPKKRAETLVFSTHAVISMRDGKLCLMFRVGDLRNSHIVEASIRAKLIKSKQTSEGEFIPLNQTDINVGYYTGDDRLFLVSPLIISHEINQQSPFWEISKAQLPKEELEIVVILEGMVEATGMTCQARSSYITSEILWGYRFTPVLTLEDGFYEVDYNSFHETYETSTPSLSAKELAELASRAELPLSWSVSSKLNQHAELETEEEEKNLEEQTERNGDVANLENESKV
For `CCCCCn1c(=O)c2c(nc3n2CC(C)CN3c2ccc(Oc3ccccc3)cc2)n(C)c1=O` (stereo not drawn), the outcome was “inactive”. For `Cc1cc(C(=O)NCC#CCOc2ccc3c(c2)OCO3)c(C)o1`, the outcome was “inactive”. In the case of `COc1cc(OC)cc(N(C)S(=O)(=O)c2ccsc2-c2nc(-c3cccc(C)c3)no2)c1`, the outcome is reported as “inactive”. In the case of `O=C(CSc1nnc(-c2ccc(Cl)cc2)c2ccccc12)N1CCOCC1`, the outcome is reported as “inactive”. For `Cc1csc(SCC2CCN(S(=O)(=O)c3cccc(C(F)(F)F)c3)CC2)n1`, the outcome was “inactive”. For `CC(C)(C)OC(=O)COc1ccc2c(c1)O/C(=C\c1cc(Cl)cc3c1OCOC3)C2=O`, the outcome was “inactive”. `Cc1nc(SCc2ccccc2)[nH]c(=O)c1CC(=O)Nc1ccc(C(C)C)cc1` was tested, and the outcome was “inactive”. With `Cc1ccc(S(=O)(=O)N(Cc2ccc(Cl)cc2)C(=O)N2CCN(C)CC2)cc1` the outcome was “inactive”. In the case of `COc1ccc(C)c2sc(N(CCCn3ccnc3)C(=O)/C=C/c3cccs3)nc12`, the outcome is reported as “inactive”. `CCC(C(=O)Nc1cc(F)ccc1F)n1cc(-c2nc(-c3cnccn3)no2)ccc1=O` (stereo not drawn) was tested, and the outcome was “inactive”. For `COc1cc(NC(=O)Cn2cnc3c(-c4ccc(Cl)cc4)csc3c2=O)cc(OC)c1`, the outcome was “inactive”. In the case of `COc1ccccc1OCC#CCNC(=O)c1cnccn1`, the outcome is reported as “inactive”. For `Cc1cc(C)c2c(c1)c(=O)c1c(n2C)CCN(C(=O)Nc2cc(Cl)ccc2C)C1`, the outcome was “inactive”. `COc1ccc(C2(CNC(=O)C3CCN(S(C)(=O)=O)CC3)CCOCC2)cc1` was tested, and the outcome was “inactive”. With `O=C(CSc1cc(C(F)(F)F)c2cc3c(cc2n1)OCO3)NCc1ccco1` the outcome was “inactive”. With `O=C(Cc1ccc(NS(=O)(=O)c2c(F)cccc2F)cc1)NCc1cccs1` the outcome was “inactive”. With `Cc1nn(-c2ncc(NC(=O)c3cccc4ccccc34)cn2)c(C)c1C` the outcome was “inactive”. With `Cc1nc(C)c(-c2nnc(NC(=O)COc3cccc4c3OC(C)(C)C4)o2)s1` the outcome was “inactive”. For `COc1ccc(F)cc1S(=O)(=O)N1CCN=C1c1ccccc1`, the outcome was “inactive”. In the case of `O=C(CSCc1ccccc1)Nc1cnoc1`, the outcome is reported as “inactive”. `COc1ccc(Cn2cc(S(=O)(=O)N3CCCCC3)ccc2=O)cc1F` was tested, and the outcome was “inactive”. With `O=C(CC1CCCC1)N(CCc1cccs1)Cc1ccoc1` the outcome was “inactive”. For `Cc1cc(SCC(=O)c2ccc3c(c2)OCO3)nc(C(C)C)n1`, the outcome was “inactive”. `C=C(C)COc1ccc(-c2nc(N)nc(C(F)(F)F)c2-c2ccccc2OC)c(O)c1` was tested, and the outcome was “inactive”. With `CCOC(=O)C1CCc2sc(NC(=O)C3CCCN(Cc4nc(-c5cccnc5)no4)C3)nc21` (stereo not drawn) the outcome was “inactive”. With `CCOC(=O)CN1CCC(c2nnc(-c3ccc(F)cc3)o2)CC1` the outcome was “inactive”. For `CCOC(=O)c1cnn2ccc(NC(=O)C(c3ccccc3)c3ccccc3)cc12`, the outcome was “inactive”. With `O=C1CC(c2nc3ccccc3n2CCOc2ccccc2)CN1c1ccccc1` (stereo not drawn) the outcome was “inactive”. With `COc1ccccc1N1CCN(CC(=O)N2CCN(S(C)(=O)=O)CC2)C1=O` the outcome was “inactive”. With `COc1ccccc1NC(=O)CN1N=NC2C(=O)N(c3ccc(F)c(F)c3)C(=O)C21` (stereo not drawn) the outcome was “inactive”. For `CCOc1ccc(C2C(C(=O)c3sc(C)nc3C)=C(O)C(=O)N2CCCN(C)C)cc1` (stereo not drawn), the outcome was “inactive”. For `CN(C)C(CNC(=O)C1c2ccccc2Oc2ccccc21)c1cccn1C` (stereo not drawn), the outcome was “inactive”. With `CCCN(C)c1nccn2c(=O)n(CC(=O)Nc3cccc(CC)c3)nc12` the outcome was “inactive”. With `CCOC(=O)c1ccc(NC(=O)Cn2ccn(Cc3ccc(Cl)cc3)c(=O)c2=O)cc1` the outcome was “inactive”. With `Cc1nc(C)c(-c2ccc(=O)n(CCNC(=O)C3CCN(S(C)(=O)=O)CC3)n2)s1` the outcome was “inactive”. `O=C(c1ccc2c(c1)OCO2)N1CCC(CSc2ccccn2)CC1` was tested, and the outcome was “inactive”. For `COc1ccc(S(=O)(=O)N2CCCOC2CNC(=O)C(=O)NCc2ccc(C)cc2)cc1OC` (stereo not drawn), the outcome was “inactive”. For `Cn1c(=O)n(CCc2ccccc2)c(=O)c2c(N3CCN(C(=O)c4ccco4)CC3)ccnc21`, the outcome was “inactive”. In the case of `COc1cccc(CSc2nc(C)c(CC(=O)NCc3cccs3)c(=O)[nH]2)c1`, the outcome is reported as “inactive”. With `COc1ccc(NC(=O)CSc2nnc(C3CC(=O)N(c4ccc(C)cc4)C3)o2)cc1` (stereo not drawn) the outcome was “inactive”. `O=C(O)CCC/C=C\C[C@@H]1C(/C=C/[C@@H](O)COc2cccc(C(F)(F)F)c2)[C@H](O)C[C@@H]1O` (stereo partly drawn) was tested, and the outcome was “inactive”. `O=C(CSc1ccc(-c2nc(-c3ccccc3)no2)cn1)NCc1ccc2c(c1)OCO2` was tested, and the outcome was “inactive”. With `CCCNC(=O)Cn1nc2c(c1NC(=O)COc1ccccc1F)CSC2` the outcome was “inactive”. For `O=C(COc1ccc(Cl)cc1)Nc1ccc(N2CCCCS2(=O)=O)cc1`, the outcome was “inactive”. With `O=C1CC(C(=O)Nc2ccccc2Cl)n2c(nc3ccccc32)N1` (stereo not drawn) the outcome was “inactive”. In the case of `COCCNC(=O)c1[nH]c2ccccc2c1NC(=O)c1cccc(C)c1`, the outcome is reported as “inactive”. For `COc1cc(/C=C2\Oc3c4c(cc(C)c3C2=O)OCN(C2CC2)C4)cc(OC)c1OC`, the outcome was “inactive”. In the case of `CCc1ccc(NC(=O)NCCNc2cc(Nc3ccccn3)ncn2)cc1`, the outcome is reported as “inactive”. With `Cc1cc(C)n(-c2cc(SCC(=O)N3CCCC3)ncn2)n1` the outcome was “inactive”. For `COc1ccc(-c2ccc(C)c(NC(=O)c3cc4ccccc4oc3=O)c2)nn1`, the outcome was “inactive”. `Cn1cccc(C(=O)Nc2ccc3c(c2)CCC(=O)N3)c1=O` was tested, and the outcome was “inactive”. With `O=C(CCn1c(=O)oc2ccc(Cl)cc21)N1CCN(c2ccccc2Cl)CC1` the outcome was “inactive”. In the case of `COc1cccc(OCc2nc3c(C)cccc3[nH]2)c1`, the outcome is reported as “inactive”. `CCC(C)c1ccc(Cn2c(CO)nc3ccccc32)cc1` (stereo not drawn) was tested, and the outcome was “inactive”. With `CC(=O)c1cccc(NC(=O)CCCn2cnc(-c3ccc(F)cc3)cc2=O)c1` the outcome was “inactive”. In the case of `COCCn1c(SCc2nc(-c3ccc(Cl)cc3)no2)nc2cc3c(cc2c1=O)OCO3`, the outcome is reported as “inactive”. `CCOc1cc(C(=O)Nc2ccc3c(c2)N(C(C)=O)CCC3)cc(OCC)c1OCC` was tested, and the outcome was “inactive”. With `Cn1cnnc1SCc1cc(=O)c(OCC(=O)NCc2ccco2)co1` the outcome was “inactive”. In the case of `COC(=O)c1[nH]c(C)c(C(O)=C2C(=O)C(=O)N(CCCN(C)C)C2c2cccs2)c1C` (stereo not drawn), the outcome is reported as “inactive”. `O=C(Nc1nc(-c2cc3ccccc3o2)cs1)c1ccc(S(=O)(=O)N2CCOCC2)cc1` was tested, and the outcome was “inactive”. `Cc1ccnc(Nc2cc(NCCNC(=O)Nc3cccc(Cl)c3)ncn2)c1` was tested, and the outcome was “inactive”. For `COc1cccc(NC(=O)CSc2ncc(S(=O)(=O)c3ccc(Cl)cc3)c(=O)[nH]2)c1`, the outcome was “inactive”. In the case of `O=S(=O)(Cc1nc(-c2cccc(Cl)c2)no1)c1ccccc1`, the outcome is reported as “inactive”.
